Bioassay records from PubChem.
Hits are enriched below; roughly 2.6% of the tested compounds scored in any of these assays.
PKA-R2B act – activators of human PKA-R2B complex | P22694+P31323 | PKA-R2B holoenzyme dissociation, Cy5-IP20 fluorescence polarization; R2B truncated from residue 108, S112A mutant; 0% DMSO only, 100% 113 µM cGMP | activation, % at 11.4 µM | actives 0.079% (n = 340,000);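 active means activation above a cutoff set at the mean over all compounds plus 3 SD, cut at about 18% in these data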;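 further: higher means more holoenzyme dissociation and a rise in polarization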
PAFAH2 inh – PAFAH2 (human) inhibition; AID 492956; actives 0.99% (n = 340,000); inhibition, % at 3.39 µM; Q99487; recombinant PAFAH2, FP-rhodamine activity probe, fluorescence polarization;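 active means inhibition above the mean over all tested compounds plus 3 SD, cut at about 30% in these data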;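 further: inhibitors block probe labeling of enzyme so polarization drops; 0% = enzyme with DMSO and 100% = wells lacking PAFAH2 protein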
PKA-R1A activ – PKA-R1A complex activation | P00514+P68181 | PKA-R1A dissociation, Cy5-IP20 fluorescence polarization; scaled: DMSO 0%, 113 µM cGMP 100% | activation, % at 11.4 µM | actives 0.083% (n = 340,000);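 active means percent activation above the mean of all tested compounds plus 3 SD, cut at about 19% in these data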;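 further: higher means more PKAc released from R1A so a rise in polarization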
pPAFAH FP inh – inhibitors of human plasma PAF acetylhydrolase (pPAFAH); Q13093; recombinant pPAFAH, FP-rhodamine probe fluorescence polarization; inhibition, % at 3.39 µM; actives 1.5% (n = 330,000);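 active means inhibition above the mean inhibition across the screen plus 3 SD, cut at about 25% in these data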;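 further: inhibitors block binding of the rhodamine activity-based probe so polarization drops; 0% = enzyme with DMSO and 100% = wells lacking pPAFAH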
PAFAH1B2 FP inh – blocks human PAF acetylhydrolase 1b catalytic subunit 2. inhibition, % at 3.39 µM. actives 1.2% (n = 340,000). recombinant PAFAH1B2, FP-rhodamine activity probe, fluorescence polarization. P68402;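 active means inhibition above the mean of all tested compounds plus 3 SD, cut at about 24% in these data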;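 further: 0% = enzyme with DMSO and 100% = wells lacking PAFAH1B2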
Target sequence (P68402 whole entry, looked up): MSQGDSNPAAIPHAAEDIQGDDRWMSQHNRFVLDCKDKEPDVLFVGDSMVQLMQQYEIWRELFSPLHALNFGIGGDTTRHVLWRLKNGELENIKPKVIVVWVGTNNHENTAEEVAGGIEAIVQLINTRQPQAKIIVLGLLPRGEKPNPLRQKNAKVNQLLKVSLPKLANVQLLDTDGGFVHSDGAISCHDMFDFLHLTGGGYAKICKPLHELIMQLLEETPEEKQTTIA
PAFAH1B3 FP inh – PAFAH1B3 (human) inhibition | Q15102 | recombinant PAFAH1B3, FP-rhodamine probe, fluorescence polarization | inhibition, % at 3.39 µM | actives 0.28% (n = 340,000) | AID 492972;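 active means inhibition above the screen-wide average of all tested compounds plus 3 SD, cut at about 25% in these data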;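 further: 0% = enzyme with DMSO only and 100% = wells lacking PAFAH1B3 protein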
Target sequence (Q15102 whole entry, looked up): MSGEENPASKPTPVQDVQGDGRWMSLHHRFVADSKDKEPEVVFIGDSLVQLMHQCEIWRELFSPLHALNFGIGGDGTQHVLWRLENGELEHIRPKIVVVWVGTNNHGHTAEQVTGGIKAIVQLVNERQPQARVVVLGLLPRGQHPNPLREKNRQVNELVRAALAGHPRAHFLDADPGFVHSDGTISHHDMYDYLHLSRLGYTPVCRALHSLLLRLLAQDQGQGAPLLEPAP
* = called active by the depositor; nt = not tested or not shown.

SMILES	PKA-R2B act	PAFAH2 inh	PKA-R1A activ	pPAFAH FP inh	PAFAH1B2 FP inh	PAFAH1B3 FP inh
FC(F)(F)c1cccc(N2CCN(C(=S)NCC3CCCO3)CC2)c1 (stereo not drawn)	4	3	-11	30*	5	7
CCOc1ccccc1/C=C(\C#N)C(=O)NC1CC1	nt	nt	nt	6	nt	nt
N#C/C(=C\c1ccc(-c2ccccc2[N+](=O)[O-])o1)C(=O)Nc1nc(-c2cccs2)cs1	-10	22	-12	30*	4	16
CCOC(=O)C(=O)NNc1ccc(F)cc1	nt	nt	nt	3	nt	nt
CC(C)C(NC(=O)c1c(F)cccc1F)C(=O)OCN1C(=O)c2ccccc2C1=O (stereo not drawn)	-2	7	3	-3	2	8
CCC(OC(=O)c1nsc(Cl)c1Cl)C(=O)NCc1cccs1 (stereo not drawn)	-7	0	-5	28*	0	-1
O=C(O)c1ccc(N=N/C(=N\Nc2ccc(C(=O)O)cc2)c2ccccc2)cc1	-3	6	-6	27*	3	-2
NC(CCCCc1ccccc1)c1cccc2ccccc12 (stereo not drawn)	nt	nt	nt	1	nt	nt
CCOc1ccc(C(=O)NCC(=O)N2CCC3(CC2)NCCc2[nH]cnc23)cc1	-4	2	2	5	1	5
CCCCC(=O)NC(c1ccc(N(CC)CC)cc1)c1ccc2cccnc2c1O (stereo not drawn)	4	2	-9	26*	4	0
COc1cc(C2C(C(=O)c3cc4ccccc4o3)=C(O)C(=O)N2c2cc(C)on2)cc(OC)c1OC (stereo not drawn)	0	-2	-9	8	5	5
CC1=NN(c2ccc(Cl)cc2)C(=O)C1	-9	14	3	1	3	2
O=S(=O)(c1ccc(F)cc1)N1CCN(C(=S)NCCc2ccccc2)CC1	-6	-2	0	5	24*	3
CC(=O)c1ccc(N2CCN(C(=O)c3noc4c3CSc3ccccc3-4)CC2)cc1	-3	-8	-9	6	-3	2
O=C(COCc1cc(-c2ccc3c(c2)OCO3)on1)N1CCN(c2ccccc2)CC1	1	10	-2	14	7	1
CCOc1ccc(/C=C/c2nc(C#N)c(NCCCOC)o2)cc1	-3	-3	0	28*	2	15
COc1cc(C2C(C(C)=O)=C(O)C(=O)N2Cc2ccccc2)ccc1O (stereo not drawn)	1	6	-4	nt	3	2
CC(=O)Nc1ccc(S(=O)(=O)N2CCC(NC(C)=O)(c3cccc(F)c3)CC2)cc1	-4	-5	0	27*	2	3
CCOC(=O)CSc1nc2ccc(N3CCOCC3)cc2c(=O)n1Cc1ccc2c(c1)OCO2	nt	nt	nt	32*	nt	nt
O=S(=O)(NCc1ccc(F)cc1)c1ccccc1Br	-10	1	4	1	25*	4
NC(=S)N=Nc1c(O)n(CCCl)c2ccc(Br)cc12	-1	4	-8	2	32*	5
O=C1C(Cl)=C(NCCc2ccccc2)C(=O)c2ccccc21	0	30*	-9	nt	33*	40*
O=S(=O)(c1ccc(F)cc1)N1CCN(C(=S)NCc2ccccc2)CC1	-12	-2	-6	2	1	3
CNC(=S)NNc1nc(N2CCOCC2)nc(N2CCOCC2)n1	-6	-5	-6	-3	-6	2
Cc1cc(=O)[nH]c(N/N=C/c2cc(C)n(-c3ccccc3)c2C)n1	3	1	3	31*	2	-2
SMILES	PKA-R2B act	PAFAH2 inh	PKA-R1A activ	pPAFAH FP inh	PAFAH1B2 FP inh	PAFAH1B3 FP inh
Cc1ccc(S(=O)(=O)N2[C@@H](c3cccc(C)c3)C(C(=O)O)=C[C@H]2C(C)(C)C)cc1	0	5	-7	1	31*	0
C(=N\n1cnnc1)/c1cccc(OCCOc2ccccc2)c1	2	4	-3	1	28*	3
Cc1cc(C)c2nc(NNC(=O)c3cc(=O)c4ccccc4o3)sc2c1	-8	16	-9	26*	8	22
CC(C)n1c(SCC(=O)NC2CC2)nnc1-c1ccco1	-11	-5	-12	3	-2	4
CC(C)CNC(=O)COC(=O)c1ccc([N+](=O)[O-])cc1Cl	3	15	-9	29*	3	4
CCCCCCCCN1[C@@H](CC(=O)O)c2ccc(C(F)(F)F)cc2S1(=O)=O	-4	14	7	11	31*	1
CC1CCCC(C)N1C(=O)COC(=O)CNS(=O)(=O)c1ccc2ccccc2c1 (stereo not drawn)	-2	nt	6	nt	nt	nt
O=c1cc2c(=O)oc3cc(O)c(O)oc3c2c(O)c1O	11	62*	2	nt	30*	79*
COc1ccc(Cl)cc1C(=O)Nc1ccc(NC(C)=O)cc1	-4	5	-3	-2	-5	8
Cc1ccc(OCC(=O)OCC(=O)NC2CCCC2)cc1C	-11	-3	-13	12	-1	8
COc1cc(S(=O)(=O)Nc2ccc(C)cc2)ccc1NC(=O)c1ccncc1	-5	6	6	34*	0	2
COc1cc(/C=C/C(=O)OCC(=O)N2CCCCCC2)cc(OC)c1OC	-1	nt	-10	nt	nt	nt
O=c1c2ccccc2ncn1CCCSc1ccc(Cl)cc1	-6	6	8	5	51*	7
O=C(O[C@@H]1OC2COC(=O)c3cc(O)c(O)c(O)c3-c3c(cc(O)c(O)c3O)C(=O)O[C@@H]([C@H]1O)[C@@H]2O)c1cc(O)c(O)c(O)c1	3	59*	-7	75*	26*	37*
O=C(COC(=O)c1cc(S(=O)(=O)N2CCOCC2)ccc1F)Nc1ccc2c(c1)OCO2	-3	3	-5	8	-1	0
Cc1ccc(NC(=O)C2(c3ccc([N+](=O)[O-])cc3)CCCC2)cc1	-10	10	-1	4	25*	8
CC(C)(CO)NCc1cccc(OCc2ccc(Cl)cc2)c1	-11	7	-17	-1	2	5
CCOC(=O)c1nc(C)n(-c2ccc(Cl)cc2)n1	0	-10	-6	8	4	7
CN(C)CC(NC(=O)c1cccc(S(=O)(=O)Nc2ccc3c(c2)OCO3)c1)c1ccccc1 (stereo not drawn)	-1	7	-9	21	1	4
O=C(NC1(O)C(=O)c2ccccc2C1=O)c1ccc(C(F)(F)F)cc1	nt	nt	nt	0	nt	nt
O=C(NCCc1ccccc1)c1cccc(NC(=O)C2CCCC2)c1	-6	-7	-5	nt	6	9
CCn1nc([N+](=O)[O-])c(C(C#N)c2nc3ccccc3n2C)c(Cl)c1=O (stereo not drawn)	3	11	-7	14	9	12
